Results published in the supplement of paper PMC12669032.
Values without a mark were called inactive.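 How the source made its calls: active = AUC reduced over 20% with Padj below 0.05 in at least 2 of 3 replicates; inactive = otherwise.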

Experiments:
Assay in all cases: growth AUC relative to DMSO control (median of replicates) (fraction); higher = more growth (less inhibition), active = hit call of the paper
Conditions in all cases: 20 µM; 24 h
Akkermansia muciniphila = tested on: Akkermansia muciniphila
Procedure, shortened: (§1)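 OD600 was recorded every hour for 24 h in anaerobic monocultures of gut bacteria kept at 37 °C in mGAM, seeded at OD600 0.05 and given 20 µM compound in 1% DMSO. The area under each growth curve was scaled to the plate median of solvent-only wells, or to row and column medians for the industrial chemical plate. Before this step, the minimum OD was set to 0. Reported values are medians of three biological replicates run on separate days.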

Bacteroides caccae = tested on: Bacteroides caccae
Procedure, shortened: as §1

Bacteroides clarus = tested on: Bacteroides clarus
Procedure, shortened: as §1

Bacteroides dorei = tested on: Bacteroides dorei
Procedure, shortened: as §1

Bacteroides stercoris = tested on: Bacteroides stercoris
Procedure, shortened: as §1

[1] = tested on: Bacteroides thetaiotaomicron
Procedure, shortened: as §1

Bacteroides uniformis = tested on: Bacteroides uniformis
Procedure, shortened: as §1

[2] = tested on: Bifidobacterium longum subsp. longum
Procedure, shortened: as §1

Clostridium difficile = tested on: Clostridium difficile
Procedure, shortened: as §1

Collinsella aerofaciens = tested on: Collinsella aerofaciens
Procedure, shortened: as §1

Row | SMILES | growth AUC (Akkermansia muciniphila) | growth AUC (Bacteroides caccae) | growth AUC (Bacteroides clarus) | growth AUC (Bacteroides dorei) | growth AUC (Bacteroides stercoris) | growth AUC [1] | growth AUC (Bacteroides uniformis) | growth AUC [2] | growth AUC (Clostridium difficile) | growth AUC (Collinsella aerofaciens)
1 | CC(Cc1ccc(C(C)(C)C)cc1)CN1C[C@@H](C)O[C@@H](C)C1 (stereo not given in full) | 1.04 | 1.03 | 0.974 | 1.01 | 1.07 | 0.996 | 1.05 | 0.992 | 1.02 | 1
2 | O=NN(CCO)CCO | 1.01 | 1.01 | 1.02 | 0.979 | 1.18 | 1.01 | 1.02 | 0.837 | 1.01 | 0.994
3 | COP(=O)(OC)Oc1ccc(S(C)=O)c(C)c1 (stereo not given) | 0.935 | 0.986 | 0.95 | 1 | 1.02 | 0.972 | 0.994 | 1 | 1.01 | 0.996
4 | CC(C)=CC1C(C(=O)OCc2cccc(Oc3ccccc3)c2)C1(C)C (mixture of isomers) | 1.21 | 0.961 | 0.994 | 0.917 | 1.01 | 1 | 0.991 | 0.864 | 1.02 | 0.914
5 | CCOc1cc(C(C)(C)C)ccc1C1COC(c2c(F)cccc2F)=N1 (stereo not given) | 0.955 | 0.941 | 1 | 1.03 | 1.23 | 0.978 | 0.958 | 1.02 | 0.942 | 0.987
6 | O=C(O)COc1nc(Cl)c(Cl)cc1Cl | 1.13 | 0.874 | 0.989 | 0.94 | 1.19 | 1 | 0.993 | 1.04 | 0.963 | 0.99
7 | Cc1cc(C2CC2)nc(Nc2ccccc2)n1 | 0.934 | 0.979 | 0.939 | 0.916 | 0.756 | 0.903 | 0.981 | 1.04 | 0.959 | 0.953
8 | C=CCN(CC=C)C(=O)C(Cl)Cl | 0.976 | 1.02 | 1 | 1.01 | 1.01 | 0.99 | 0.985 | 0.974 | 0.973 | 0.978
9 | O=C(Cc1ccccc1)N/C(=N\OCC1CC1)c1c(C(F)(F)F)ccc(F)c1F | 1.23 | 0.936 | 0.965 | 0.945 | 0.852 | 0.959 | 0.912 | 0.975 | 0.957 | 0.915
10 | Nc1c([N+](=O)[O-])ccc(Oc2ccccc2)c1Cl | 0.741 | 0.964 | 0.861 | 0.941 | 0.925 | 0.941 | 0.978 | 0.871 | 0.982 | 0.897
11 | CCOC(=O)C(Cl)Cc1cc(-n2nc(C)n(C(F)F)c2=O)c(F)cc1Cl (stereo not given) | 0.963 | 0.991 | 0.927 | 0.967 | 0.996 | 0.926 | 0.936 | 1.02 | 0.981 | 0.972
12 | CCCC(Cn1cncn1)c1ccc(Cl)cc1Cl (stereo not given) | 1.01 | 0.936 | 0.987 | 0.977 | 1.2 | 0.949 | 0.941 | 1.07 | 0.911 | 0.992
13 | COC(=O)N(OC)c1ccccc1COc1ccn(-c2ccc(Cl)cc2)n1 | 0.936 | 0.803 | 0.91 | 0.972 | 1.09 | 0.91 | 0.861 | 1.03 | 0.989 | 1
14 | CC(C)(O)C(Cl)(Cl)Cl.CC(C)(O)C(Cl)(Cl)Cl.O | 1.08 | 1.01 | 1 | 0.973 | 1.12 | 1.05 | 1.02 | 0.917 | 1.03 | 0.999
15 | CCOP(=O)(OCC)ON1C(=O)c2cccc3cccc(c23)C1=O | 1.01 | 0.856 | 0.898 | 0.754 (active) | 0.482 (active) | 0.736 (active) | 0.683 (active) | 1.05 | 0.946 | 0.936
16 | Cc1cc(Cl)ccc1O | 1.04 | 1.02 | 1.03 | 1.01 | 1.09 | 1.03 | 1 | 0.911 | 1 | 1.01
17 | CC(C)=CC1C(C(=O)OCc2coc(Cc3ccccc3)c2)C1(C)C (stereo not given) | 0.878 | 0.995 | 0.943 | 1 | 0.965 | 0.973 | 0.988 | 0.899 | 1.02 | 0.936
18 | CCS(=O)(=O)CCSP(=O)(OC)OC | 0.829 | 1.02 | 0.962 | 1 | 0.979 | 1.01 | 0.986 | 1.01 | 0.975 | 1.01
19 | CC(C)C1(C)N=C(c2nc3ccccc3cc2C(=O)O)NC1=O (stereo not given) | 0.971 | 1.01 | 1.02 | 0.957 | 1.03 | 0.992 | 1.01 | 0.967 | 0.958 | 0.962
20 | C=C/C=C/CC1=C(C)C(OC(=O)[C@@H]2C(/C=C(\C)C(=O)OC)C2(C)C)CC1=O.C=C/C=C/CC1=C(C)[C@@H](OC(=O)[C@@H]2C(C=C(C)C)C2(C)C)CC1=O (stereo not given in full) | 0.901 | 0.966 | 0.918 | 1.02 | 0.87 | 0.967 | 0.971 | 0.698 | 1.01 | 0.949
21 | COC(=O)c1cc(Oc2ccc(Cl)cc2Cl)ccc1[N+](=O)[O-] | 1.02 | 0.953 | 0.793 (active) | 0.973 | 0.436 (active) | 0.968 | 0.814 | 1.02 | 0.905 | 0.901
22 | CC1(C)[C@H](C(=O)O[C@H](C#N)c2cccc(Oc3ccccc3)c2)[C@@H]1C=C(Br)Br | 0.878 | 0.983 | 0.982 | 1.04 | 1.04 | 1.02 | 1.05 | 0.843 | 1.02 | 0.935
23 | CCCCN(CCCC)SN(C)C(=O)Oc1cccc2c1OC(C)(C)C2 | 1.03 | 1.02 | 0.975 | 0.981 | 0.913 | 1.04 | 1.03 | 0.972 | 1.02 | 1.01
24 | Clc1cccc(Cl)c1Cl | 0.898 | 1.04 | 0.992 | 0.997 | 0.945 | 1.02 | 1.01 | 1.04 | 0.996 | 0.973
25 | COC(=O)NC(=S)Nc1ccccc1NC(=S)NC(=O)OC | 1.04 | 0.99 | 0.985 | 1.01 | 1.12 | 0.981 | 0.988 | 0.958 | 0.951 | 1.01
26 | C=CCN=C=S | 0.98 | 0.968 | 0.993 | 1.01 | 0.977 | 1.02 | 1.02 | 0.999 | 1.01 | 1.02
27 | CS/C(C)=N/OC(=O)N(C)SN(C)C(=O)O/N=C(\C)SC | 0.98 | 1.02 | 0.943 | 1.05 | 1.09 | 1.03 | 1.02 | 1.04 | 1.01 | 0.932
28 | CCOP(=S)(Oc1cnc(C(C)(C)C)nc1)OC(C)C (stereo not given) | 0.912 | 0.973 | 0.94 | 1.02 | 0.977 | 1.01 | 0.974 | 0.97 | 1 | 1.03
